# The list is not random: actives were taken first. Their share in the collection is about 3.6%.
# PMP22 txn prim: PMP22 gene transcription modulation; Potency, µM (doses to about 57.5 µM), inactives show top-dose activity change, negative = inhibition, usual class: inhibitors; 2% of 43,000 active; S16 Pmp22-F2sN Schwann cells, FLuc/NLuc coincidence luminescence, 24 h; active = clear falling dose curves in both reporters; inconclusive = both reporters move, but less clearly or upward; inactive = either reporter flat; the % is the NLuc reporter signal; also: potency is read from the fitted curve at half-maximal effect; % is scaled to controls: 0 for no effect and ±100 for the full control effect
#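 Rat S16 Pmp22-F2sN cells, 500-1,000/well in phenol red-free DMEM + 10% FBS, compound-treated 24 h (37C, 5% CO2). Luminescence: FLuc read, Stop&Glo added, NLuc read.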
# mTORC1 inh: mTORC1 pathway inhibition measured by phospho-rpS6; 0.78% of 44,000 active; Potency, µM (titrated, usually from 38.3 µM), for inactives: at the top dose activity change, negative = inhibition, most hits filed as inhibitors; Tsc2-/- p53-/- MEF, phospho-rpS6 immunofluorescence/PI, 24 h;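 also: potency is read from the fitted curve at half-maximal effect; plate controls were DMSO for no effect and rapamycin for full effect; nearly all actives have a fitted effect of over 50% in size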
#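 Cell-based qHTS: Tsc2-/- p53-/- MEF, 24 h cpd, 37 °C; fix/perm, anti-phospho-S6 Alexa-488 + PI; Acumen 488 nm scan; pS6/PI ratio, % positive cells; rapamycin 7.5 nM = inhibition ref; PI count = viability.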
# S16 viability: cytotoxicity in S16 Pmp22-F2sN Schwann cells | 0.48% of 43,000 active | Potency, µM (titrated, usually from 57.5 µM), inactives show at the highest dose activity change, negative = cytotoxicity, usual class: cytotoxic | S16 Pmp22-F2sN Schwann cells viability, CellTiter-Glo, 24 h; also: potency is read from the fitted curve at half-maximal effect; % is scaled to controls: 0 for no effect and ±100 for the full control effect; nearly all actives have a fitted effect of over 65% in size
#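 Rat S16 Schwann reporter line, 24 h treatment with library compounds delivered at 23 nL per well. Cell viability by CellTiter-Glo luminescence.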
# OvCa metastasis: blocks SKOV3ip1 adhesion and invasion in omental model; SKOV3ip1-GFP adhesion/invasion on 3D omental model, fluorescence; Potency, µM (highest dose often 45.8 µM), inactives show at the highest dose activity change, negative = inhibition, usual class: inhibitors; 0.1% of 46,000 active; AID 1963576;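 also: potency is read from the fitted curve at half-maximal effect; plate controls were DMSO wells for no effect and tomatine positive control wells for full effect; nearly all actives have a fitted effect of over 65% in size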
#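 qHTS, 4-pt dose (0.36-46 umol/L); SKOV3ip1-GFP, 1,200 cells/well, no FBS; primary omental fibroblast/mesothelial co-culture 48 h pre-grown; 2 h RT + 16 h 37 C; PBS wash, 4% PFA; GFP count 488/509 nm.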
# GALC G270D up: raises human GALC G270D mutant activity in cells. P54803. 145M-Twi-hGALC-G270D cells (Twitcher mouse brain line with human GALC G270D), HMU-beta-Gal fluorescence, 48 h. Potency, µM (highest dose often 57.5 µM), usual class: activators. 0.1% of 45,000 active; also: potency is read from the fitted curve at half-maximal effect; 0% is about no effect; nearly all actives have a fitted effect of over 65% in size
# Target sequence (P54803 whole entry G286D): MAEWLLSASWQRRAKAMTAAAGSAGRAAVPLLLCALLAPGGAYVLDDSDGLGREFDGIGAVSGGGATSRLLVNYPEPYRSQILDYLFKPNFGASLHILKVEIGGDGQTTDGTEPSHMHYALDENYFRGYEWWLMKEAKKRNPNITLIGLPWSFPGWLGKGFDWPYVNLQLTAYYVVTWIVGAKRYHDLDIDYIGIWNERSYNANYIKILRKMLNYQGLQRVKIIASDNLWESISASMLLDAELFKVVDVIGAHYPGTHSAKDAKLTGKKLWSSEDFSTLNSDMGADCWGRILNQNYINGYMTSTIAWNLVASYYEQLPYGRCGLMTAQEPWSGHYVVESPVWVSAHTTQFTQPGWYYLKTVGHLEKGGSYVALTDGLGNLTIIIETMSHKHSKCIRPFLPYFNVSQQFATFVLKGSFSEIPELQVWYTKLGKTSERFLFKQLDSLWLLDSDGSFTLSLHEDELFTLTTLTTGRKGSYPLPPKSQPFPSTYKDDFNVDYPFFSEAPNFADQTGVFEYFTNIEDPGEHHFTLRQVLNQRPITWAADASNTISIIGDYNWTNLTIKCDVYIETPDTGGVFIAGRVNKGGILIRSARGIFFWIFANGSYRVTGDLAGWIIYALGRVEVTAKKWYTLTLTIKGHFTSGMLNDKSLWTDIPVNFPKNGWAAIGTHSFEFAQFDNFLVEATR
#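 Brain-derived Twitcher mouse 145M-Twi cells stably expressing human GALC-G270D or wild-type GALC, treated live, then residual GALC activity read by fluorescence of HMU-b-Gal substrate (0.1 mM final) in citrate-phosphate buffer pH 5.2 with sodium taurocholate. Signal increase indicates enhancement.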
# NTMT1 inh: NTMT1 methyltransferase inhibition; 2.5% of 59,000 active; AID 1645870; Potency, µM (titrated, usually from 114 µM), for the others: at the top dose activity change, negative = inhibition, actives largely listed as inhibitors; NTMT1 MTase-Glo SAH luminescence, purified enzyme;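 also: potency is read from the fitted curve at half-maximal effect; plate controls were DMSO vehicle for no effect and no enzyme for full effect; nearly all actives have a fitted effect of over 65% in size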
# NLuc sat counter: NanoLuc enzyme inhibition artifact for PMP22 screen | shares compounds with PMP22 txn prim | Secreted NLuc enzyme (filtered S16 cell medium), Nano-Glo luminescence | Potency, µM (titrated, usually from 57.5 µM), without a hit: at the highest dose activity change, negative = inhibition, hits mostly inhibitors | 4% of 690 active | AID 1508638; also: potency is read from the fitted curve at half-maximal effect; % is scaled to controls: 0 for no effect and ±100 for the full control effect
# NLuc Km ctr: counter-screen for PMP22 expression modulators: NanoLuc inhibition at Km; Potency, µM (series often up to 57.5 µM), for inactives: at the top dose activity change, negative = inhibition, actives largely listed as inhibitors; secreted NLuc enzyme, coelenterazine luminescence, Km conditions; 5% of 690 active; shares compounds with PMP22 txn prim; AID 1508639; also: potency is read from the fitted curve at half-maximal effect; % is scaled to controls: 0 for no effect and ±100 for the full control effect
# FLuc ctr PMP22: firefly luciferase enzyme inhibition artifact for PMP22 screen; Potency, µM (doses to about 57.5 µM), inactives show top-dose activity, negative = inhibition, hits mostly inhibitors; purified P. pyralis FLuc, luminescence, 10 min; shares compounds with PMP22 txn prim; 690 tested, under 10 active; also: % of control where 0% means no effect
# S16 viab conf: confirmation of cytotoxicity in S16 Pmp22-F2sN Schwann cells (luciferase reporters placed in the Pmp22 gene); S16 Schwann cells viability, CellTiter-Glo ATP luminescence, 24 h; Potency, µM (top dose mostly 57.5 µM), inactives show top-dose activity change, negative = viability loss, actives largely listed as cytotoxic; shares compounds with PMP22 txn prim; 7% of 690 active; AID 1508641; also: potency is read from the fitted curve at half-maximal effect; % is scaled to controls: 0 for no effect and ±100 for the full control effect
# PMP22 txn conf: PMP22 transcription modulation, confirmatory; shares compounds with PMP22 txn prim; AID 1508646; S16 Schwann cells Pmp22-F2sN, dual luciferase, 24 h; 22% of 690 active; Potency, µM (series often up to 57.5 µM), without a hit: at the highest dose activity change, negative = inhibition, actives largely listed as inhibitors; active = clear falling dose curves in both reporters; inconclusive = both reporters move, but less clearly or upward; inactive = either reporter flat; the % is the FLuc reporter signal; also: potency is read from the fitted curve at half-maximal effect
# PMP22 prot conf: confirmation of modulators of rat PMP22 protein expression. Potency, µM (series often up to 27.9 µM), for the others: at the top dose activity change, negative = inhibition, hits mostly inhibitors. 95 tested, under 10 active. S16 Schwann cells Pmp22-HiBiT, luminescence, 48 h. shares compounds with PMP22 txn prim
# NNMT counter: blocks human NNMT methyltransferase; shares compounds with NTMT1 inh; NNMT MTase-Glo luminescence, SAH detection; Potency, µM (top dose mostly 57.1 µM), inactives show at the top dose activity, negative = inhibition, most hits filed as inhibitors; 10% of 120 active; AID 1645878
# * hit, by the source's call; i = inactive; u = inconclusive; x = no result given; [ ] = dose if it differs, or a comment. Unless noted, calls follow the shape of the dose curve; as a rule, active = well fitted curve in the direction sought with a large enough effect; inconclusive = small, poorly fitted or top-dose-only effect, or another doubt; inactive = no such curve, though single readings can be large; an effect the other way counts as inactive or inconclusive.
SMILES,PMP22 txn prim,mTORC1 inh,S16 viability,OvCa metastasis,GALC G270D up,NTMT1 inh,NLuc sat counter,NLuc Km ctr,FLuc ctr PMP22,S16 viab conf,PMP22 txn conf,others
CCN1CC2(COC)C3[C@@H](OC)C4C1C3(C1C[C@]3(O)[C@H](OC(=O)c5ccccc5)C1[C@]4(OC(C)=O)[C@@H](O)[C@@H]3OC)[C@H](OC)C[C@H]2O (stereo partly drawn),x,x,x,x,x,17%[57.5 µM],x,x,x,x,x,
CCOc1ccc(/C=C/c2nc(C#N)c(NCc3ccccc3)o2)cc1,u,u,-19%,i,i,5%,-2%,-1%,-3%,11%,-18%,
Cc1ccc(CNC(=O)c2ccc(Nc3nc4ccccc4n4nnnc34)cc2)cc1,8µM*,u,u,1%,i,2%,-5%,-1%,-15%,u,9.9µM*,PMP22 prot conf=u
COc1cc(C[C@@H](C)N)c(OC)cc1Br,x,x,x,x,i,-13%,x,x,x,x,x,
C[C@@H]1CC[C@@]2(OC1)O[C@H]1C[C@H]3[C@@H]4CC=C5C[C@@H](O[C@@H]6O[C@H](CO)[C@@H](O[C@@H]7O[C@@H](C)[C@H](O)[C@@H](O)[C@H]7O)[C@H](O)[C@H]6O[C@@H]6O[C@@H](C)[C@H](O)[C@@H](O)[C@H]6O)CC[C@]5(C)[C@H]4CC[C@]3(C)[C@H]1[C@@H]2C,x,x,x,x,x,-1%,x,x,x,x,x,
Cc1ccc(NC(=O)N(Cc2ccc3c(c2)OCO3)C2CCN(Cc3ccccc3)CC2)cc1C,14µM*,u,u,u,i,u,-12%,u,-2%,u,u,
Cc1sc2c(c1C)C(c1ccc(Cl)cc1)=NC(CC(N)=O)c1nnc(C)n1-2 (stereo not drawn),x,x,x,x,x,8%,x,x,x,x,x,
CC1CCCC(=O)CCC/C=C/c2cc(O)cc(O)c2C(=O)O1 (stereo not drawn),x,x,x,x,x,7.9µM*,x,x,x,x,x,NNMT counter=u
CCCOC(=O)c1c(C)oc2c1cc(NS(=O)(=O)c1ccc(OCC)cc1)c1ccccc12,8.9µM*,u,1%,i,i,-14%,-6%,3%,-7%,12%,u,
CCCNC(=O)c1cnn2c(C)c(Cc3c(C)cc(C)cc3C)c(C)nc12,16µM*,2%,u,-2%,i,5%,u,22µM*,-2%,-15%,u,
Nc1ccc(N)cc1,x,x,x,x,i,u,x,x,x,x,x,
CC[C@H]1C[C@H]2[C@@H]3CCC4=CC(=O)CC[C@@H]4[C@H]3CC[C@]2(C)[C@H]1O,x,x,x,x,i,u,x,x,x,x,x,

# Source: PubChem BioAssay (National Center for Advancing Translational Sciences (NCATS))
